# Experimental data: PubChem BioAssay (EPA / NIEHS)
# Several values for one entry are separate records, joined by “and”; a condition that tells them apart may be missing. Identical values can stand only once. Inconclusive results are not listed. Activity calls are given as the source filed them. Rule for the calls: active = hit-call score of the fitted dose curve at least 0.9, where 1 is the maximum; inconclusive = response in the unintended direction; inactive = score below 0.9.
# Target: human Tyrosine Protein Kinase Receptor Tie-2 (Tie2), TEK (gene 7010) (UniProt Q02763)
# Sequence (Q02763 whole entry, looked up): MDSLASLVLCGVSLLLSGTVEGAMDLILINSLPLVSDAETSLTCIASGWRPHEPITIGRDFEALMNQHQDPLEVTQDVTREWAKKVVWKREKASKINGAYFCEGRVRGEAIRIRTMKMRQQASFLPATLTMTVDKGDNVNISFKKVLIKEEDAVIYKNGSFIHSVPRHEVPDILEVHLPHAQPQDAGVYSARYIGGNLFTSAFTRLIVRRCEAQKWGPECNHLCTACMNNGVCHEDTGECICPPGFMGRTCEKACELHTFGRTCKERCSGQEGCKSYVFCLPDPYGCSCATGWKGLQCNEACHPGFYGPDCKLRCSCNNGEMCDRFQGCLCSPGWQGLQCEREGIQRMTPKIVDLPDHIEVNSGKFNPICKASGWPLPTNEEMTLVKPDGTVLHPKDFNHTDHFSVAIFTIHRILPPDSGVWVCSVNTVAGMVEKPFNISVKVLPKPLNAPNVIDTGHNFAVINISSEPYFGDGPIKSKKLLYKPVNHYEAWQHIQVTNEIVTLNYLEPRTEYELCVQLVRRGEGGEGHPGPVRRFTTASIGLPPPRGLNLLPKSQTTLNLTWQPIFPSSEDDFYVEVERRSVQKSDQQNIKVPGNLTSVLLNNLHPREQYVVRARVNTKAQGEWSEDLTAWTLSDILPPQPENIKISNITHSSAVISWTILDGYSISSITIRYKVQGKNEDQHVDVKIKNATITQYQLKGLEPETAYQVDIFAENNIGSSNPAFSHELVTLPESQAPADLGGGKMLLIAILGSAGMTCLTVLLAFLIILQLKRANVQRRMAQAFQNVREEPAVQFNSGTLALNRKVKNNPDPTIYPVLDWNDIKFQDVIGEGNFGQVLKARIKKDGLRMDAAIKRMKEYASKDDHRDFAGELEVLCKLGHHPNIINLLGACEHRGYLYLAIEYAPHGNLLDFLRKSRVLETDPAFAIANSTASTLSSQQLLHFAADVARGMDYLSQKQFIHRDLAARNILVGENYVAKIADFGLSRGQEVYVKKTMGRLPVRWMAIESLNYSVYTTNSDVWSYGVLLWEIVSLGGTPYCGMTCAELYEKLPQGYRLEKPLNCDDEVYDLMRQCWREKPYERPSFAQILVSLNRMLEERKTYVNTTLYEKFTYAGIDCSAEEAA
# Test: NVS_ENZ_hTie2: NovaScreen (NVS) Enzymatic Assay for human Tyrosine Protein Kinase Receptor Tie-2 (Tie2) (AID 2283225)
# Experimental: NVS_ENZ_hTie2 is a biochemical, single-readout assay that uses extracted gene-proteins in a cell-free assay. Measurements were taken 1 hour after chemical dosing in a 384-well plate.NVS_ENZ_hTie2 is one of one assay component(s) measured or calculated from the NVS_ENZ_hTie2 assay. It is designed to make measurements of enzyme activity, a form of enzyme reporter, as detected with fluorescence intensity signals by Fluorescence and electrophoretic mobility shift technology.Data from the assay component NVS_ENZ_hTie2 was analyzed into 1 assay endpoint. This assay endpoint, NVS_ENZ_hTie2, was analyzed in the positive analysis fitting direction relative to DMSO as the negative control and baseline of activity. Using a type of enzyme reporter, loss-of-signal activity can be used to understand changes in the enzymatic activity as they relate to the gene TEK. Furthermore, this assay endpoint can be referred to as a primary readout, because this assay has produced multiple assay endpoints where this one serves a enzymatic activity function. To generalize the intended target to other relatable targets, this assay endpoint is annotated to the kinase intended target family, where the subfamily is receptor tyrosine kinase.
# Binding assays used specific radioligands (tritiated, iodinated) with non-radioactive competitive displacement ligands in agonist or antagonist protocols (as indicated) and various reference compounds and inhibitors to titrate specific binding to receptors and transporters. Most enzyme assays (CYPs, kinases, phosphatases, proteases, HDACs) used recombinant protein and specific substrates (fluorescence mostly, some colorimetric and radioactive) and inhibitors, followed by a biochemical separation of substrate and product. All assays for the biochemical HTS were initially run in duplicate at a single concentration (10 uM for CYP450 assays and 25 uM for all others). Assay-chemical combinations meeting a pre-defined threshold (e.g., 30% inhibition and other criteria defined below) were then run in singleton concentration-response format with maximum concentration of 20 uM for CYPs and 50 uM for all others. Each assay was run with positive and negative controls, and concurrent controls on every plate. The follow-up (secondary) screen tested active chemical-pairs in concentration series, as well as a few additional assays not tested in the primary screen, some selected negative inactives, and several cases re-run in the concentration series for confirmatory purposes.
Structure (SMILES),outcome,AC50
C[C@]12CC[C@@H]3c4ccc(O)cc4C[C@@H](CCCCCCCCCS(=O)CCCC(F)(F)C(F)(F)F)[C@H]3[C@@H]1CC[C@@H]2O (stereo not given in full),inactive,–
CCCCCCCC(=O)O,inactive,–
CCCCC(CC)COC(=O)CCCCC(=O)OCc1ccccc1 (stereo not given),inactive,–
CC/C(=C(\c1ccccc1)c1ccc(OCCN(C)C)cc1)c1ccccc1,inactive,–
COCC(C)OCC(C)O (stereo not given),inactive,–
S=C([S-])NCCNC(=S)[S-].[Mn+2],–,12.9 µM (active)
CC(C)(c1ccc(O)cc1)c1ccc(O)cc1,inactive,–
CCCCCCCCCCCCCC[P+](CCCC)(CCCC)CCCC,–,15.3 µM (active)
O=C(c1ccc(OCCN2CCCCC2)cc1)c1c(-c2ccc(O)cc2)sc2cc(O)ccc12,–,31 µM (active)
CC(C)c1ccc(C(=O)N=C(N)N)cc1S(C)(=O)=O,inactive,–
CN(C)c1ccc(N=NS(=O)(=O)O)cc1,inactive,–
N[C@@H](Cc1cc(I)c(Oc2ccc(O)c(I)c2)c(I)c1)C(=O)O,inactive,–
CC(C)c1cccc(C(C)C)c1N1C(=O)c2ccc(O)cc2C1=O,inactive,–
O=C(O)c1cc(N=Nc2ccc(S(=O)(=O)Nc3ccccn3)cc2)ccc1O,inactive,–
Cc1ccc(N)cc1O,inactive,–
CC/C(=C(/CC)c1ccc(O)cc1)c1ccc(O)cc1,inactive,–
O=C(O)c1ccc2c(c1)nc(C(=O)NC1CCN(C3CC3)CC1)n2Cc1cc(-c2ccc(Cl)s2)on1,inactive,–
CCC(O)=C1C(=O)CC(C(=O)O)CC1=O (stereo not given),inactive,–
Cc1ccc2ncccc2c1,inactive,–
COc1ccc2sc(C(=O)Nc3nnn[nH]3)c(OC(C)C)c2c1,inactive,–

Structure (SMILES),outcome,AC50
C#C[C@]1(O)CC[C@H]2[C@@H]3CCC4=CC(=O)CC[C@@H]4[C@H]3CC[C@@]21C,inactive,–
CCCN(CCC)c1c([N+](=O)[O-])cc(C(F)(F)F)c(N)c1[N+](=O)[O-],inactive,–
CN(C)C(=O)NC1(c2ccccc2)CCN(CC[C@@]2(c3ccc(F)c(F)c3)CN(C(=O)c3ccccc3)CCO2)CC1,inactive,–
O=C(CCl)c1ccccc1,inactive,–
CCOC(=O)C(C)(C)Oc1ccc(Cl)cc1,inactive,–
N#CSCSc1nc2ccccc2s1,inactive,–
NC(=NCCCCCCN=C(N)/N=C(\N)Nc1ccc(Cl)cc1)/N=C(\N)Nc1ccc(Cl)cc1,inactive,–
CCc1c(C(=O)NN2CCCCC2)nn(-c2ccc(Cl)cc2Cl)c1-c1ccc(Br)cc1,inactive,–
COc1ccc(/C=C/S(=O)(=O)NC(=O)c2ccc(C)cc2Cl)cc1,inactive,–
S=C(S)NCCNC(=S)S.[Mn+2].[S-]C([S-])=NCCN=C([S-])[S-].[Zn+2],–,9.01 µM (active) and 2.11 µM (active) and 12.8 µM (active)
FC(F)(F)C(F)(F)C(F)(F)C(F)(F)C(F)(F)C(F)(F)CCI,inactive,–
Cc1ncc([C@@H](CCCCCCc2ccc3c(n2)NCCC3)CC(=O)O)cn1,inactive,–
CC(=O)OCCC(C)C,inactive,–
CC(CO)OC(C)CO (stereo not given) (tested in a mixture with another compound),inactive,–
O=C(O)Cc1cc(I)c(Oc2cc(I)c(O)c(I)c2)c(I)c1,inactive,–
COc1ccc(OC(F)(F)F)cc1CN[C@H]1CCCN[C@H]1c1ccccc1,inactive,–
O=[N+]([O-])c1ccc(Cl)cc1,inactive,–
O=C(O)C1(C(=O)Nc2ccc(Cl)cc2Cl)CC1,inactive,–
CCCCCCCCCCCCc1ccccc1S(=O)(=O)O,–,9.14 µM (active)
O=c1[nH]cnc2c1ncn2[C@H]1CC[C@@H](CO)O1,inactive,–
